Screening results from PubChem.
ClpP mod: qHTS Assay for Activators of ClpP | ATP-dependent Clp protease proteolytic subunit (Bacillus subtilis (strain 168)), P80244 | purified B. subtilis ClpP, FRET peptide cleavage, 20 min | Potency, µM (top dose mostly 57.5 µM), inactives show at the highest dose activity change, negative = active | 340,000 tested, 1.9% active; active = well fitted falling curve with a large enough effect; inconclusive = small, poorly fitted or top-dose-only effect; inactive = no such curve, though single readings can be large or run the other way; note: the source files actives as falling curves though it sought activators and does not explain the sign; nearly all actives have a fitted effect of over 65% in size
Target sequence (P80244 whole entry, looked up): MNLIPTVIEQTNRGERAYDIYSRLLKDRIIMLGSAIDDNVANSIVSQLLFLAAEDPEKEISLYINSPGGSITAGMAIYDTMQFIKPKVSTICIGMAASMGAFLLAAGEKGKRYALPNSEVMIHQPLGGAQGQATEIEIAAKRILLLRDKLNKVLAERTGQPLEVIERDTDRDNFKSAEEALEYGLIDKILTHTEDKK
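Buffer: 100 mM Tris/HCl pH8, 100 mM KCl, 0.05% low protease BSA, 2.5% glycerol, 0.01% Tween-20. ClpP 10 microg/mL final; 20 min RT; delta FRET normalized to ADEP and DMSO controls.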
GLP1R ag: qHTS of GLP-1 Receptor Agonists; Potency, µM (series often up to 45.6 µM), inactives show top-dose activation, usual class: activators; Glucagon-like peptide 1 receptor (Homo sapiens), P43220; AID 624172, 2012; HEK293 GLP-1R CRE-luciferase, luminescence, 4-6 h; cells express a hypersensitive GLP-1R form; 380,000 tested, 0.007% active; note: % of control where 0% means no effect
Target sequence (P43220 whole entry, looked up): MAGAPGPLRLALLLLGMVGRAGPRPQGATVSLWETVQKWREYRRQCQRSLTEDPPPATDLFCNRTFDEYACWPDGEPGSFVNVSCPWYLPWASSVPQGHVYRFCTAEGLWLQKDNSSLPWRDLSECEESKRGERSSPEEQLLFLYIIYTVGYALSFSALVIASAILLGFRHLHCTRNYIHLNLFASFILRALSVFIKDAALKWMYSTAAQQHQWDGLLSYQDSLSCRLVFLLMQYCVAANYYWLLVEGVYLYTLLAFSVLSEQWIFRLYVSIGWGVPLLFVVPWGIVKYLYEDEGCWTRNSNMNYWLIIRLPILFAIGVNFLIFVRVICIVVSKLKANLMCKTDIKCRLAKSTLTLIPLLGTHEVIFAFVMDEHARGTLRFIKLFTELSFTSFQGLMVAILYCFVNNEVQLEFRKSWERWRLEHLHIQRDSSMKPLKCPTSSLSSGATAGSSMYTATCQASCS
GLP1R inv ag: qHTS of GLP-1 Receptor Inverse Agonists (Inhibition Mode); Glucagon-like peptide 1 receptor (Homo sapiens), P43220; HEK293 GLP-1R CRE-luciferase, luminescence, 24 h; GLP-1R form is constitutively active; Potency, µM (titrated, usually from 38.3 µM), for the others: at the top dose activity change, negative = inhibition, most hits filed as inhibitors; 410,000 tested, 1.6% active; note: % is set by controls: 0 for no effect and ±100 for the full control effect; nearly all actives have a fitted effect of over 55% in size
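HEK293 cells stably co-expressing constitutively active GLP-1R and a cAMP-responsive luciferase reporter were seeded in DMEM with 10% Nu serum, given compounds after 12 h, and incubated 24 h at 37 deg C. Luminescence was then read.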
GLP1R cytotox: qHTS of GLP-1 Receptor Inverse Agonists: Cytotox Screen | Potency, µM (series often up to 38.3 µM), inactives show top-dose activity change, negative = inhibition, hits mostly inhibitors | AID 624418, 2012 | 410,000 tested, 0.13% active | HEK293 cAMP-luciferase reporter cells, luminescence, 24 h;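 note: loss of luciferase light is scored as toxicity; % is set by controls: 0 for no effect and ±100 for the full control effect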
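A 23 nL compound transfer followed 12 hours of cell culture at 37 deg C; exposure then lasted 24 hr. Luciferase assay detection reagent was dispensed and plates read for luminescence after a 12 min room-temperature wait.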
Numbers without * were called inactive; ? = inconclusive; . = not tested or not shown; ! = not active in a repeat. This is a sample that favours compounds with a hit; in the whole collection about 3.2% have one here. Unless noted, calls come from the whole dose curve; as a rule, active = well fitted curve in the direction sought with a large enough effect; inconclusive = small, poorly fitted or top-dose-only effect, or another doubt; inactive = no such curve, though single readings can be large; an effect the other way counts as inactive or inconclusive. Potency is the fitted concentration of half-maximal effect.

SMILES	ClpP mod	GLP1R ag	GLP1R inv ag	GLP1R cytotox
CN1CCN(Cc2c(O)ccc3occ(C(=O)c4ccccc4)c23)CC1	-1.1%	-3.6%	-27.9%	3.16µM*
CC(C)(C)OC(=O)CC(S(=O)(=O)c1ccccc1)S(=O)(=O)c1ccccc1	-1.4%	-5.5%	?	?
COc1ccccc1N(C)S(=O)(=O)c1ccc(C(=O)NNC(=O)c2ccccc2O)cc1	1.1%	-11.3%	?	-4.7%
C=C1CCC[C@]2(C)C[C@H]3OC(=O)C(CN4CCCCC4CO)[C@H]3CC12 (some centres undefined)	?	0.4%	63.2%	-9.7%
COC(=O)[C@@]12C[C@@H](CC(=O)NCCCCc3ccccc3)C(=O)N(Cc3ccco3)C1=CCC(C)(C)C2	3.4%	.	10µM*	-10.6%
CC(NC(=O)NC12CC3CC(CC(C3)C1)C2)c1ccc2c(c1)OCO2 (centres undefined)	.	-0.4%	11.2µM*	3.7%
CCn1c(SCC(=O)Nc2nc(-c3ccccc3)cs2)nnc1-c1ccccc1	-3.8%	-2.4%	10µM*	0.5%
COc1ccc(-c2c(C#N)c(N)nc3c2CCc2ccccc2-3)cc1OC	12.6µM*	-24.8%	?	0.0%
Clc1ccc(-c2cc(CN3CCCCC3)no2)cc1Cl	.	16.0%	10µM*	1.7%
Cc1cc(SCC(=O)NCc2ccccc2)nc(=O)[nH]1	-0.6%	-2.9%	6.7%	-8.4%
Cc1cccc(S(=O)(=O)NCCC(=O)OC(C)C(=O)NC(=O)NC2CCCCC2)c1 (centres undefined)	31.6µM*	18.0%	-12.5%	-6.3%
CCOc1ccc(NC(=O)Cn2ncc3c2-c2cc(C)ccc2OC3)cc1	0.2%	.	-12.4%	0.9%
CCOc1ncccc1C(=O)Nc1ccc(OC)c(S(=O)(=O)N2CCCCC2)c1	0.9%	15.2%	34.3%	-1.1%
Cc1cc(C)cc(-n2ccnc2SCC(=O)Nc2ccc3c(c2)OCCO3)c1	-18.0%	2.0%	?	12.8%
[O-]/C(=C(\C(=S)Nc1ccc(SC(F)F)cc1)[n+]1ccccc1)c1ccc(Cl)cc1Cl	.	5.0%	1.12µM*	-18.4%
O=C1CC(=C(c2ccccc2)c2ccccc2)C(=O)N1CCN1CCN(c2cccc(Cl)c2)CC1	25.1µM*	-0.6%	?	17.4%
Cn1c(=O)oc2cc(S(=O)(=O)CCC(=O)N3CCN(c4cccc(Cl)c4)CC3)ccc21	-1.4%	.	-7.2%	0.1%
CCCCn1c(=O)[nH]c(=O)c2c1nc(-c1ccc(-c3ccccc3Br)o1)n2CCOC	31.6µM*	10.2%	19.3%	-16.5%
O=C(NN=C1CCCC1)c1[nH]c2ccc(Cl)cc2c1-c1ccccc1	.	20.6%	3.16µM*	?
COc1ccc2oc(C(=O)OCC(=O)NCC3CCCO3)c(C)c2c1 (centres undefined)	12.6µM*	-12.7%	?	-1.3%
CCN1CCN(CCC(=O)Nc2ccccc2OC)CC1	-1.7%	-1.0%	2.5%	-3.1%
COc1ccccc1CCNC(=O)c1cc(C2CC2)nc2c1cnn2C(C)C	.	29.3%	10µM*	0.1%
O=C(Nc1nnc(SCc2ccc(F)cc2)s1)c1ccccn1	.	?	?	5.62µM*
CN(C)c1ccc(C(=S)Nc2ccccc2)cc1	7.5%	7.2%	?	-19.2%
COc1cc(OC)cc(C(=O)Nc2nc(CC(=O)NCc3ccc(F)cc3)cs2)c1	-0.9%	1.0%	7.08µM*	?
SMILES	ClpP mod	GLP1R ag	GLP1R inv ag	GLP1R cytotox
CCOc1ccc(-c2nnc(-c3snc(-c4ccc(F)cc4)c3N=CN(C)C)o2)cc1	28.2µM*	-6.5%	-3.2%	32.5%
O=C(OCC(=O)C12CC3CC(CC(C3)C1)C2)c1ccc(O)cc1O	.	22.7%	11.2µM*	?
CCn1cc(C(=O)Nc2ccc(OC)c(S(=O)(=O)N3CCCCC3)c2)c(=O)c2ccc(C)nc21	31.6µM*	0.5%	8.7%	14.0%
Cc1ccc(CNC(=O)c2ccc(CSCc3ccccc3Cl)o2)cc1	0.4%	.	?	9.0%
COc1ccccc1-c1cn[nH]c1-c1ccc(OCc2ccccc2)cc1O	.	15.1%	?	?
COc1cc(C=O)ccc1OCc1cccc(Br)c1	25.1µM*	4.2%	0.4%	4.7%
CC(C)C1N=C2c3ccccc3N=C(SCC(=O)NCc3ccc(F)cc3)N2C1=O (centres undefined)	4.3%	.	18.1%	3.8%
COc1cc(OC)cc(-c2c(-c3ccc(F)cc3)c3cc(-c4cnc(OC)nc4)ccc3n2C)c1	?	3.8%	19.1%	-5.1%
O=C(Cc1ccc(Br)cc1)Nc1ccccc1Sc1ccccc1	-0.6%	-1.1%	10µM*	-0.9%
COc1ccc(CC(=O)NCC2CCCN(Cc3ccc(OC(F)(F)F)cc3)C2)cc1 (centres undefined)	.	20.7%	10µM*	-0.9%
CCOc1cccc(CC(=O)N2CCc3c([nH]c4ccccc34)C2c2ccc(Cl)cc2)c1OCC (centres undefined)	0.0%	.	10µM*	-14.5%
Cc1ccc(S(=O)(=O)NNC(=S)Nc2ccccc2)cc1	0.7%	2.0%	8.8%	-3.7%
COc1ccc(-c2cc(C(F)(F)F)nc(NCCc3ccccc3)n2)cc1OC	-22.3%	2.3%	18.8%	1.2%
C=CS(=O)(=O)O	.	-4.2%	.	.
O=c1[nH]/c(=C/c2ccc3c(c2)OCO3)c(=O)[nH]/c1=C\c1ccc2c(c1)OCO2	0.5%	.	.	.
COc1cccc(-n2ccnc2SCC(=O)Nc2nc3ccc(C)cc3s2)c1	-2.6%	-7.0%	3.3%	8.1%
Cc1ccccc1NC1=NC(=S)N(c2ccccc2)C12CCCCC2	28.2µM*	-13.0%	?	?
CN(C)c1ccc(Nc2nc(N)c3ccccc3n2)cc1	.	-3.9%	2µM*	-11.8%
O=C(CCc1ccccc1)N1CCc2c([nH]c3ccccc23)C1c1ccc(Cl)cc1 (centres undefined)	-7.6%	.	?	0.6%
COc1ccc(C(=O)C(CCCCC(CN(C)C)C(=O)c2ccc(OC)cc2)CN(C)C)cc1 (centres undefined)	0.2%	17.4%	0.0%	?
O=C(NOC[C@H](O)CO)c1ccc(F)c(F)c1Nc1ccc(I)cc1F	.	-1.5%	.	.
O=c1c2c(-c3cccs3)csc2ncn1-c1ccccc1	-9.4%	25.4%	?	20.7%
O=C(CCNC(=O)c1ccccc1Cl)Nc1nc(-c2ccccc2Cl)cs1	.	0.5%	7.94µM*	-8.0%
O=C(Nc1cccc(-c2nc3ncccc3o2)c1)c1cc2ccccc2o1	-2.2%	-10.9%	?	?
